PubChem BioAssay AID504848 (National Center for Advancing Translational Sciences (NCATS), 2011)
Hit rate of the full screen: of about 2,300 compounds, about 1,400 (61%) were called active. Inconclusive results (about 29%) are left out. Calls come from the whole dose curve; as a rule, active = well fitted inhibition curve with a large enough effect; inconclusive = small, poorly fitted or top-dose-only effect, or effect the other way; inactive = no such curve, though single readings can be large or run the other way. So high a share suggests a set chosen from earlier hits. This is one part of the list.

experiment: Confirmation screen for delayed death inhibitors of the malarial parasite plastid, 96 hour incubation; note: nearly all actives have a fitted effect of over 60% in size; conditions: P. falciparum luciferase growth in erythrocytes; series mostly up to 28.7 µM
Procedure, shortened: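 Erythrocytes infected with luciferase-expressing P. falciparum (2% hematocrit, 0.1% parasitemia final) in RPMI 1640 with 0.5% Albumax, exposed to compounds 96 h at 37 C, 5% CO2. Growth inhibition read as decreased luciferase luminescence.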
Potency is the fitted concentration of half-maximal effect.

| SMILES | Potency |
| --- | --- |
| CCCCNC(=O)c1ccc(CS(=O)(=O)c2cccc(C(F)(F)F)c2)o1 | inactive |
| Cn1c(=O)n(C)c2cc(NC(=O)CCl)ccc21 | 2 µM (active) |
| COC(=O)COc1ccc2c(=O)c(-c3ccccc3OC)coc2c1 | inactive |
| CC(C)N(C(C)C)S(=O)(=O)c1ccc(N2CCc3ccccc3C2)nc1 | 12.6 µM (active) |
| CC(C)(C)n1nnnc1C(c1ccc2ncccc2c1)N1CCSCC1 (stereo not drawn) | 11.2 µM (active) |
| CCOC(=O)c1c(C)[nH]c(C(=O)Nc2cc(OCC)c(N3CCOCC3)cc2OCC)c1C | 2.51 µM (active) |
| c1ccc(SCc2cn(C[C@H]3CC[C@@H]([C@@H]4CC[C@H](Cn5cc(CSc6ccccc6)nn5)O4)O3)nn2)cc1 | 11.2 µM (active) |
| CCOC(=O)C(C(=O)OCC)C(Nc1cccc(Br)c1)c1ccccc1 (stereo not drawn) | 10 µM (active) |
| CCCSCCCNC(=O)c1ccccc1NC(=O)C1=CSCCO1 | 12.6 µM (active) |
| Nc1cccc2c1C(=O)N(C(=O)/C=C/c1ccc(F)cc1)C2=O | inactive |
| O=C(CSc1nc2nn(-c3ccccc3)c(=O)c-2c2n1CCCCC2)c1ccc(O)c(O)c1 | 11.2 µM (active) |
| CC(C)C[C@@H](NC(=O)[C@H](Cc1ccccc1)NC(=O)c1cnccn1)B(O)O | 0.178 µM (active) |
| O=C(CN1CCOCC1)NNc1c2ccccc2nc2ccccc12 | 12.6 µM (active) |
| O=C(c1ccc2c(c1)N(Cc1cccc(Cl)c1)C(=O)c1ccccc1S2(=O)=O)N1CCN(c2ccccn2)CC1 | 2.82 µM (active) |
| CC(=O)c1cccc(NC(=O)CSc2ccc(-c3sc(C)nc3C)nn2)c1 | 12.6 µM (active) |
| O=C(c1ccccc1Br)N1CCN(c2ccccn2)CC1 | inactive |
| O=C(CN1C2=NCCCN2c2ccccc21)c1ccc2c(c1)OCO2 | 7.08 µM (active) |
| CCN(CC)S(=O)(=O)c1ccc(C2=NOC3(C2)N(C)c2ccccc2C3(C)C)cc1 (stereo not drawn) | 12.6 µM (active) |
| Cc1cnc(CNC(=O)c2ccc3oc(Cc4ccccc4)nc3c2)[nH]1 | 14.1 µM (active) |
| O=c1oc2ccccc2c(O)c1CN1CCCCC1 | inactive |

| SMILES | Potency |
| --- | --- |
| O=C(NC1CCCN(Cc2ccc(Cl)cc2)C1)c1cnc2ccccn2c1=O (stereo not drawn) | 11.2 µM (active) |
| O[C@@H]1[C@@H](O)C=C2CCN3Cc4cc5c(cc4[C@H]1C23)OCO5 (stereo partly drawn) | 1.58 µM (active) |
| O=C(Nc1ccccc1C(F)(F)F)N1CCN(c2ccc3nnc(-c4ccc(F)cc4)n3n2)CC1 | 3.98 µM (active) |
| C/C(=N\NC(=S)NCC(C)(C)C)c1cc(F)cc(F)c1O | 11.2 µM (active) |
| CC(C)CC1c2[nH]c3ccccc3c2CCN1CCCn1cccn1 (stereo not drawn) | 8.91 µM (active) |
| COc1ccc(C2c3[nH]c4ccccc4c3CCN2Cc2ccoc2)c(F)c1 (stereo not drawn) | 12.6 µM (active) |
| CCCN1C2=C(C(=O)CCC2)C(c2ccc(O)c(Br)c2)C2=C1CCCC2=O | 12.6 µM (active) |
| COc1ccc(N2C(=O)C3C(C2=O)C(C(=O)c2ccc(Cl)cc2)N2CCCC32)cc1 (stereo not drawn) | inactive |
| CCc1ccc(-c2cc(C)no2)cc1S(=O)(=O)NCc1ccco1 | 12.6 µM (active) |
| CCc1ccc(/C=N/n2c(C)cc(C)c(C#N)c2=O)cc1 | 6.31 µM (active) |
| O=C(N/N=C/c1ccc([N+](=O)[O-])cc1)c1cccc(N2CCCC2=O)c1 | 10 µM (active) |
| CC1CCC/C=C/C(=O)c2c(O)cc(O)cc2CC(=O)O1 (stereo not drawn) | 5.01 µM (active) |
| CCC(=O)N1CCN(c2ccc(NC(=O)c3ccc([N+](=O)[O-])o3)cc2Cl)CC1 | 7.94 µM (active) |
| Cc1nn(Cc2c(Cl)cccc2Cl)c(C)c1NC(=O)c1cc(C(C)C)on1 | inactive |
| C=C1C(=O)O[C@@H]2C[C@@H](C)[C@@H]3C=CC(=O)[C@@]3(C)[C@@H](OC(C)=O)[C@H]12 | 1.41 µM (active) |
| Cc1ccc(-n2ncc3c2CC(C)(C)CC3NC(=O)c2c(C)noc2C)cc1 (stereo not drawn) | 12.6 µM (active) |
| CCOc1ccc(-n2c(N)c(-c3nc4ccccc4n3C)c3nc4ccccc4nc32)cc1 | 3.98 µM (active) |
| NC(=O)COc1ccc(C(=O)/C=C2/C(=O)Nc3ccccc32)cc1 | inactive |
| O=C(c1ccsc1)N1CCCC(N2CCN(c3cccc(C(F)(F)F)c3)CC2)C1 (stereo not drawn) | 12.6 µM (active) |
| CC(NC(=O)c1ccc([N+](=O)[O-])o1)C12CC3CC(CC(C3)C1)C2 (stereo not drawn) | 6.31 µM (active) |

| SMILES | Potency |
| --- | --- |
| COc1ccc(OC)c(C2=CC(=O)C[C@H](c3ccc4c(c3)OCO4)C2)c1 | 12.6 µM (active) |
| COc1ccc(Cl)cc1NC(=O)C1Cc2cc(S(=O)(=O)N3CCCC3)ccc2N1C(C)=O (stereo not drawn) | 11.2 µM (active) |
| CC1(C)N=C(N)N=C(N)N1c1ccc(OCCCOc2ccccc2)c(Cl)c1 | 11.2 µM (active) |
| O=C(O)c1ccccc1NS(=O)(=O)c1cccc(-n2sc3ccccc3c2=O)c1 | 12.6 µM (active) |
| CC1CCC(NC(=O)CN(C)S(=O)(=O)c2ccc3c(c2)c(=O)n(C)c(=O)n3C)CC1 (stereo not drawn) | 3.98 µM (active) |
| CC(=O)N1/C(=C/c2ccc(N(C)C)cc2)C(=O)c2ccccc21 | 0.282 µM (active) |
| C=CCn1c(SCc2cc(=O)n3cc(C)ccc3n2)nnc1-c1ccc(F)cc1 | 8.91 µM (active) |
| COCCN(C(=O)c1ccccc1F)c1nnc(-c2ccc(OC)cc2)s1 | 7.08 µM (active) |
| Cc1cccc(N(C)C(=O)CN(C)S(=O)(=O)c2ccc3c(c2)c(=O)n(C)c(=O)n3C)c1 | 12.6 µM (active) |
| Cc1ccc(S(=O)(=O)N2CCN(C(=O)c3ccc(Br)o3)CC2)c(C)c1 | 6.31 µM (active) |
| COC(=O)C1=C(C)N(CC2CC2)C(=NCc2cc(OC)c(OC)c(OC)c2)N[C@H]1c1ccccc1 | 11.2 µM (active) |
| COc1ccccc1N1CCN(CCC(=O)Nc2ccc(F)cc2)CC1 | 12.6 µM (active) |
| CC(C)(C)NC(=O)CSc1nnc(-c2ccccc2)c(-c2ccccc2)n1 | 14.1 µM (active) |
| O=C(NCCCN1CCCC1)c1ccc2c(c1)N(Cc1ccccc1F)C(=O)c1ccccc1S2=O (stereo not drawn) | 11.2 µM (active) |
| CCCn1cc(S(=O)(=O)c2ccc(Cl)cc2)c(=O)c2cc(OC)ccc21 | 11.2 µM (active) |
| CC1(C)CC(=O)C2=C(C1)OC1=C(C(=O)CC(C)(C)C1)C2c1ccc(O)cc1O | 7.08 µM (active) |
| Cc1cccc(NCc2cccc3ccccc23)n1 | 14.1 µM (active) |
| O=C(CCCN1C(=O)/C(=C/c2cccs2)SC1=S)Nc1ccc(O)cc1 | 7.08 µM (active) |
